# Source: PubChem
# Caspase-1 inhib = blocks human caspase-1 allosterically or competitively; Potency, µM (top dose mostly 57.5 µM), for inactives: at the top dose activity change, negative = inhibition, most hits filed as inhibitors; AID 900; 75,000 tested, 0.03% active; Caspase-1 enzyme, Ac-WEHD-AFC fluorogenic rate; P29466;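 note: plate controls were vehicle for no effect and no substrate for full effect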
# Target sequence (P29466 120-297 limits assumed): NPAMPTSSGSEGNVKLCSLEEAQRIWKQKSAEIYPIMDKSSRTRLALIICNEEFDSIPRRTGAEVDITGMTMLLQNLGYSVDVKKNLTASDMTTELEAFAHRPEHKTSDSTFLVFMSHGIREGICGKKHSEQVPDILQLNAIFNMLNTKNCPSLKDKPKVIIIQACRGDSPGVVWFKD
# Target sequence (P29466 317-404 limits assumed): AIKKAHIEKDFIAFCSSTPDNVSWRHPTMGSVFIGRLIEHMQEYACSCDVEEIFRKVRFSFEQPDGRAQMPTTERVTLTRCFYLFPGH
# USP2a inh = inhibitors of human ubiquitin-specific protease USP2a | O75604 | USP2a enzymatic assay, qHTS inhibition | Potency, µM (top dose mostly 38.3 µM), inactives show top-dose activity change, negative = inhibition, actives largely listed as inhibitors | 60,000 tested, 0.1% active | AID 927; note: nearly all actives have a fitted effect of over 60% in size
#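 USP2 core (20 nM final) was preincubated with compound for 30 min at RT in 20 mM Tris-HCl pH 8.0, 2 mM CaCl2, 2 mM beta-mercaptoethanol; Ub-PLA2 (20 nM) plus NBD C6-HPC (20 uM) then added, fluorescence read after 2.5 h.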
# Casp7 inh = blocks human caspase-7 allosterically or competitively | P55210 | recombinant caspase-7, Ac-DEVD-AFC fluorescence rate | Potency, µM (highest dose often 57.5 µM), inactives show top-dose activity change, negative = inhibition, usual class: inhibitors | 75,000 tested, 0.02% active; active = well fitted inhibition curve with a large enough effect in the main read-out, with a control signal flat, not every such curve was filed as active; inconclusive = small, poorly fitted or top-dose-only effect, or a change in a side signal; note: % of control where 0% means no effect
# Target sequence (P55210 24-198 limits assumed): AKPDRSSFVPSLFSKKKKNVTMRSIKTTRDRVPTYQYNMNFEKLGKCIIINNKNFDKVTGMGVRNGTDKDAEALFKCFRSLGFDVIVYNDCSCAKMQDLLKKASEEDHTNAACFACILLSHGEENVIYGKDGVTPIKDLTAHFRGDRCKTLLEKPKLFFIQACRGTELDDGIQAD
# Target sequence (P55210 207-303 limits assumed): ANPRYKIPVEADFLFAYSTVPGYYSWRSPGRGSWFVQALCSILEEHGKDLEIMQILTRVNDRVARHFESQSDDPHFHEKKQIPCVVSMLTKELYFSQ
# HEK293 cAMP cs = parental HEK293 cAMP activation (counter-screen); Potency, µM (top dose mostly 57.1 µM), without a hit: top-dose activation, most hits filed as activators; 73,000 tested, 2.5% active; AID 938; parental HEK293 CNG cAMP sensor, membrane potential fluorescence; note: % of control where 0% means no effect; nearly all actives have a fitted effect of over 55% in size
#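 Counterscreen for endogenous-receptor signalling: CNG-channel HEK 293 cells report cAMP rise by membrane depolarization. After 60 min dye equilibration with 100 uM RO 20-1724, compounds incubated 30 min before bottom-read fluorescence at 590 nm.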
# CRE Fsk mod = modulators of forskolin-stimulated CRE signaling in CHO cells; CHO CRE-bla reporter (cAMP response element driving beta-lactamase), forskolin EC10, beta-lactamase ratio; Potency, µM (doses to about 38.2 µM), without a hit: top-dose activity change, negative = inhibition, actives largely listed as activators; 71,000 tested, 2.5% active; AID 662; active = well fitted activation curve with a large enough effect in the signal ratio, with a control signal flat, not every such curve was filed as active; inconclusive = small, poorly fitted or top-dose-only effect, or effect the other way, or a change in a side signal; the % refers to the signal ratio; note: % of control where 0% means no effect
#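 The 460nm/530nm emission ratio after CCF4 loading defined %Activity, from which AC50 values were obtained. CRE-bla CHO cells received compound dilution series together with an EC10 level of NKH 477 for 3 hours at 37 degrees Celsius.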
# TSHR agonist = agonists of human thyroid stimulating hormone receptor. P16473. Potency, µM (doses to about 57.1 µM), for inactives: top-dose activation, hits mostly activators. HEK293-CNG-TSHR cells (CNG channel as cAMP sensor), membrane potential dye, cAMP. 73,000 tested, 0.48% active; active = well fitted activation curve with a large enough effect in the main read-out, with a control signal flat, not every such curve was filed as active; inconclusive = small, poorly fitted or top-dose-only effect, or a change in a side signal; inactive = no such curve, though single readings can be large or run the other way; % of control where 0% means no effect;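 note: the control signal comes from parental cells without the receptor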
#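 cAMP rise detected as CNG-channel membrane depolarization by fluorescent dye (emission 590 nm), 30 min after compound, following 60 min dye loading containing 100 uM RO 20-1724 at room temperature. Cells: TSHR/CNG HEK 293, with parental CNG HEK 293 as control.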
# Starred values were filed as active, the others as inactive; ? = inconclusive; nt = not tested or not shown; [ ] = another dose, or the depositor's remark. Only some compounds are listed: those with a hit (about 5% of all), similar ones and a draw of the others. Unless noted, calls come from the whole dose curve; as a rule, active = well fitted curve in the direction sought with a large enough effect; inconclusive = small, poorly fitted or top-dose-only effect, or another doubt; inactive = no such curve, though single readings can be large; an effect the other way counts as inactive or inconclusive. Potency is the fitted concentration of half-maximal effect.
SMILES,Caspase-1 inhib,USP2a inh,Casp7 inh,HEK293 cAMP cs,CRE Fsk mod,TSHR agonist
Nc1c(S(=O)(=O)O)cc(Nc2cccc(S(N)(=O)=O)c2)c2c1C(=O)c1ccccc1C2=O,-1%[11.5 µM],nt,-2%[11.5 µM],-21%[11.4 µM],13%[7.6 µM],-13%[11.4 µM]
CCOC(=O)c1ccccc1N/C=C1\CCCC1=O,-8%,2%,-7%,44%,10µM*,19%
CCOC(=O)C(C)Oc1cccc2c(=O)n(CC(=O)Nc3ccc4c(c3)OCCO4)ccc12 (stereo unspecified),-2%,nt,1%,?,10µM*,?
COc1ccc(-n2c(=O)c(C)nc3cnc(Oc4ccccc4)nc32)cc1,-3%,77%,-1%,19%,2.5µM*,-1%
CCOC(=O)c1c(NC(=O)c2ccco2)sc(C(=O)N2CCCC2)c1C,0%,3%,0%,20%,13µM*,nt
c1ccc(B2OC[C@@H]3OB(c4ccccc4)O[C@H]([C@@H]4COB(c5ccccc5)O4)[C@@H]3O2)cc1,0%[11.5 µM],nt,-3%[11.5 µM],8%[11.4 µM],3%[7.6 µM],5%[11.4 µM]
COCCn1c(=O)c(-c2cccc(C#N)c2)nc2cnc(N3CCOCC3)nc21,nt,7%,?,18%,?,-5%
COc1ccc(OCC2CC3C(CCC(C)C3c3ccc(Br)cc3)C(=O)O2)cc1 (stereo unspecified),-1%[11.5 µM],nt,-1%[11.5 µM],?,nt,?
C=C(C)C(=O)OC,0%,nt,0%,-11%,-7%,1%
O=C(O)c1ccc(C(=O)O)c(C(=O)O)c1.[NH-][C@@H]1CCCC[C@@H]1[NH-].[Pt],0%[11.5 µM],nt,4%[11.5 µM],2%[11.4 µM],15%[7.6 µM],-2%[11.4 µM]
NNS(=O)(=O)c1cc(C(=O)O)cc(C(=O)O)c1,1%[11.5 µM],nt,1%[11.5 µM],3%[11.4 µM],5%[7.6 µM],-4%[11.4 µM]
COc1ccc(CNc2ccnc(-c3ccc(C(=O)N(C)C)cc3)n2)c(OC)c1,-2%,122%,-4%,0.79µM*,?,?
c1coc(CNc2ncnc3sc4c(c23)CCCCC4)c1,-3%,-3%,2%[0.00368 µM],25µM*,?,?
CC1(Cc2cn(CCC#N)c3ccccc23)OCCO1,-1%,32%,-2%,15%,?,16µM*
Cc1ccc(N2C(=O)[C@@H]3[C@H](C2=O)C2c4ccccc4C=CN2[C@@H]3C(=O)c2ccco2)c(C)c1 (stereo partly specified),13µM*,35%,?,-14%,-19%,-12%
Cc1cccc(OCc2nc(C#N)c(NCc3ccc4c(c3)OCO4)o2)c1,-5%,-14%,-3%,16µM*,7%,?
C[N+](C)(N)CCC[N+](C)(C)N,0%[11.5 µM],nt,0%[11.5 µM],2%[11.4 µM],-8%[7.6 µM],4%[11.4 µM]
O=C(O)C1C2C=CC(C2)C1C(=O)Nc1cccc(F)c1 (stereo unspecified),2%,-3%,-1%,1%,-2%,4%
CC(CCc1ccccc1)NC(=O)C1CCCN(C(=O)c2cc3sccc3n2C)C1 (stereo unspecified),-1%,27%,-2%,?,-19%,?
O=C(O)C12CC3(C(=O)O)CC(C(=O)O)(CC(C(=O)O)(C1)C3=O)C2=O,1%[11.5 µM],nt,0%[11.5 µM],-5%[11.4 µM],3%[7.6 µM],-4%[11.4 µM]
C/C=C/OC(=O)NC(c1cccc(C)c1)[C@@]1(C(=O)OCC)CCCC1=O (stereo partly specified),1%[11.5 µM],nt,1%[11.5 µM],12%[11.4 µM],nt,6%[11.4 µM]
CN1CCN(c2nc(-c3cccc(NS(C)(=O)=O)c3)nc3ccccc23)CC1,-2%,10%,2%,15%,?,8%
COc1ccc(CN2C(=O)[C@@H]3C(c4ccccc4Cl)=NO[C@@H]3C2=O)cc1,-1%,6%,-2%,2%,?,nt
Cc1cccc(NC(=O)CSc2nnc(-c3ccccc3)n2N)c1,0%,4%,-4%,-12%,?,7%
CCOC(=O)c1ccccc1NC(=O)CSc1nc2ccccc2o1,-5%,-6%,-2%,25µM*,?,?
SMILES,Caspase-1 inhib,USP2a inh,Casp7 inh,HEK293 cAMP cs,CRE Fsk mod,TSHR agonist
O=C(NCCO)c1ccc(Cc2nc3ccccc3[nH]2)cc1,-1%,nt,-1%,-5%,nt,-6%
Cc1nc2c(C(=O)NCc3ccco3)cnn2c(C)c1Cc1ccc(F)cc1Cl,-3%,16%,-4%,25µM*,?,?
CCOC(=O)c1[nH]c(C)c(C(=O)Nc2cc(OC)ccc2OC)c1C,0%,15%,1%,14%,10µM*,5%[11.4 µM]
CCC1CCCCN1C(=O)Cn1c(C(=O)OC)cc2ccsc21 (stereo unspecified),-1%,-3%,-2%,25µM*,3%,?
COc1cc(-c2nnc(COc3ccc4cc(Br)ccc4c3)o2)cc(OC)c1OC,-2%,13%,-3%,11%,2.5µM*,21%
Cc1cc(C(=O)CSc2nnc(-c3cccc(F)c3)n2N)c(C)n1Cc1ccc2c(c1)OCO2,-4%,35%,0%,10µM*,?,?
CC(C)(C)NC(=O)C(c1ccco1)N(C(=O)c1csnn1)c1ccccc1 (stereo unspecified),-1%,7%,0%,6%,1%,12%
Cc1nnc2sc(-c3csc4c3CCCC4)nn12,2%,13%,1%,28%,10µM*,nt
COc1ccc(-c2csc3c2[N+]2=CCC=C2C3=O)cc1,-6%[11.5 µM],nt,1%[11.5 µM],21%[11.4 µM],3.2µM*,2%[11.4 µM]
Cc1cccc(C(=O)Nc2ccccc2C(=O)OCc2c(C)noc2C)c1,-1%,-6%,-3%,16µM*,?,?
CC(C)C=O,0%,nt,0%,7%,-9%,3%
CCOC(=O)c1cc(NC(=O)NCc2ccco2)c(C)nc1C,1%,0%,-1%,-7%[2.29 µM],?,10µM*
N[C@H](Cc1ccc(O)c(I)c1)C(=O)O,nt,nt,nt,2%,2%,-1%
CC(=O)C(C)Oc1ccc2c3c(c(=O)oc2c1)CCCCC3 (stereo unspecified),-6%,-13%,2%,16%,?,25µM*
O=C(O)CC[C@]1(C(=O)O)CCC(=O)c2ccccc21,-2%[11.5 µM],nt,0%[11.5 µM],10%[11.4 µM],12%[7.6 µM],2%[11.4 µM]
CCOC(=O)c1c(-c2ccc(C)o2)csc1NC(=O)CSc1nncs1,-6%,6%,-6%,25µM*,?,?
CC(C)C[C@H](NC(=O)[C@@H](O)[C@@H](N)Cc1ccccc1)C(=O)O,3%,-1%,2%,?,-3%,?
Cc1sc2nc(SCC(=O)N(CCO)CCO)n(C3CCCCC3)c(=O)c2c1C,-1%,5%,-3%,7%,13µM*,20%
